# Measured values reported in PubChem BioAssay AID463188 (University of Pittsburgh Molecular Library Screening Center, 2010).
# Screen size: about 1,300 compounds; about 360 (28%) were called active.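 How the source made its calls: active means average inhibition of at least 50%, with Z-scores no higher than 3 in both the phospho-tyrosine peptide and fluorescence counterscreens; inactive means the rest.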 These entries were drawn from the full list.
# Key:
# [1] = retest of Hck:Nef kinase inhibitor hits, confirmation, biochemical, Z-Lyte FRET, 384-well, p-Tyr peptide counterscreen (AID 463188); conditions: Recombinant Hck-YEEI:Nef, Z-Lyte FRET kinase assay; measured here: p-Tyr peptide counterscreen; at 10 µM
# [2] = target: Tyrosine-protein kinase HCK (Homo sapiens) (UniProt P08631); assay: as above; conditions: Recombinant Hck-YEEI:Nef, Z-Lyte FRET kinase assay; at 10 µM; stronger effect = higher value
# Chain of Tyrosine-protein kinase HCK (Homo sapiens) (P08631 whole entry, looked up): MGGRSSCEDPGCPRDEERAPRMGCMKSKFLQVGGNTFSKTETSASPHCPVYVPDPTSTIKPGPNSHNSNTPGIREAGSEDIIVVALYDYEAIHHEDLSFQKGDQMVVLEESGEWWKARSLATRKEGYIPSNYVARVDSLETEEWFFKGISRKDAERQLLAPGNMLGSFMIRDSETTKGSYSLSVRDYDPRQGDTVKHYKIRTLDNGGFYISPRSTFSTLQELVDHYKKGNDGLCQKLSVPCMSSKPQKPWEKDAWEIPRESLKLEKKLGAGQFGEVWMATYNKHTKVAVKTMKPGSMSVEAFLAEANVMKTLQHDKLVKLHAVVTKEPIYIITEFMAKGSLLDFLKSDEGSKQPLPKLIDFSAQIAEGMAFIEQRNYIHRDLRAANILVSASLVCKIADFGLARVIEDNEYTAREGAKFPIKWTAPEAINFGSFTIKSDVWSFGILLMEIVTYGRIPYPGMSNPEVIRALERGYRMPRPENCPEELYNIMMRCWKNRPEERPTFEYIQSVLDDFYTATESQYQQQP
Compound,z-score [1],inhibition [2],inhibition [1]
Cc1cc(OC(=O)c2ccccc2Cl)ccc1N1C(=O)CCC1=O,0.0636,11.5% (inactive),
COCCCn1c(-c2cccs2)nc2nc3ccccc3nc21,,,61.4
Cc1cc(C)c2nc(-c3cccnc3)cc(C(=O)Nc3ccc(S(=O)(=O)Nc4onc(C)c4C)cc3)c2c1,-1.22,40.5% (inactive),
N#Cc1c(-c2cccs2)nc(SCC(=O)c2ccc(Br)cc2)[nH]c1=O,-2.14,54.2% (active),
Cc1cccc(-[n+]2c(-c3cccc(Br)c3)[nH]c3nc4ccccc4nc32)c1,-0.694,13.5% (inactive),
O=[N+]([O-])c1cc(Cl)cc(/C=N/NC(=S)Nc2cc(S(=O)(=O)N3CCOCC3)ccc2Cl)c1O,-0.299,63.6% (active),
CCCCN(CCCC)CC(O)Cn1c2ccccc2c(=O)c2ccccc21 (configuration not stated),,,80.9
O=C(NCc1ccccc1)C1CCCN(c2nc3ccsc3c(=O)s2)C1 (configuration not stated),2.05,18.7% (inactive),
O=C1Oc2ccccc2C(=O)/C1=C/c1ccccc1O,-0.0667,30.1% (inactive),
CN(CC(=O)Nc1cccc(F)c1)CC(=O)Nc1cccc([N+](=O)[O-])c1,-0.0694,62.1% (active),
Cc1ccc(/C=C/C(=O)Nc2ccc([N+](=O)[O-])c(NC(=O)/C=C/c3ccc(C)o3)c2)o1,-2.13,51.4% (active),
O=[N+]([O-])c1cccc(Nc2c3ccccc3nc3ccccc23)c1,0.872,9.19% (inactive),
COc1ccc(C(=O)n2nc(-c3ccc(Cl)cc3)nc2N)cc1OC,3.28,2.06% (inactive),
CCN(CC)c1ccc2cc(C(=O)O)c(=O)oc2c1,,,180
CN(C)S(=O)(=O)c1cccc(-c2nn(-c3ccccc3)cc2/C=C2\SC(=S)N(CC(=O)O)C2=O)c1,-1.38,38.1% (inactive),
COC(=O)Cc1cc(=O)oc2c(C)c(O)ccc12,,,94.6
C=C(C)COc1ccc(-c2nc(N)ncc2-c2ccccc2OC)c(O)c1,-0.555,55.8% (active),
COc1ccc(N=Cc2c(O)[nH]c3ccccc23)cc1OC,2.53,67.3% (active),
Oc1c(Cl)cc(Cl)c(Cl)c1Cc1c(O)c(Cl)cc(Cl)c1Cl,-1.64,12.2% (inactive),
Cc1ccc(SC(CC(=O)c2ccc(C(C)(C)C)cc2)C(=O)O)cc1 (configuration not stated),-0.516,20.8% (inactive),
Clc1ccc2c(c1)C1=C(C(c3ccncc3)O2)C(c2ccc(Br)cc2)n2ncnc2N1 (configuration not stated),1.34,92.8% (active),
CCOc1ccc(-c2nc(N)ncc2-c2ccccc2OC)c(O)c1,-1.74,63.2% (active),
CC(C)(C)OC(=O)NCCCCCC(=O)N/N=C/c1coc2ccccc2c1=O,-0.798,80.9% (active),
CC(=O)Oc1ccc2c(C)c(CC(C)O)c(=O)oc2c1 (configuration not stated),,,122
COc1cccc(C(=O)c2cc3ccc(O)cc3oc2=O)c1,,,51.8

Compound,z-score [1],inhibition [2],inhibition [1]
O=C(Nc1ccncc1)c1cc(-c2ccccn2)nc2ccc(Br)cc12,0.0526,76.4% (active),
COC(=O)c1ccc(OCC(O)CN(CCO)CC(O)Cn2ccc3ccccc32)cc1 (configuration not stated),3.64,-1.67% (inactive),
Cc1ccc(-c2cc(C(=O)NCc3cn(C)nc3C)c3cc(Br)ccc3n2)cc1,-0.98,46.1% (inactive),
COC(=O)C1=CN(Cc2ccc(OC)c(OC)c2)C=C(C(=O)OC)C1c1cccs1,,,22.9
Cc1cc(/C=N/Nc2ccc([N+](=O)[O-])cn2)c(C)n1-c1cccc(C(=O)O)c1,0.131,38.5% (inactive),
CCCn1c(=NC(C)=O)c(C(=O)OCC)cc2c(=O)n3ccccc3nc21,85.9,33.1% (inactive),
Cc1ccc(-n2c(=O)c(C#N)cc3c(=O)n4ccccc4nc32)cc1C,,,15.8
O=C(Nc1ccc(S(=O)(=O)Nc2nccs2)cc1)c1cc(-c2ccncc2)nc2ccccc12,-0.658,65.3% (active),
CCn1c(=N)c(C(=O)NCCCOC)cc2c(=O)n3cccc(C)c3nc21,,,192
O=C(CSc1cccc2cccnc12)N/N=C/c1cccnc1,-0.0644,36.9% (inactive),
Cc1ncc(CC(=O)n2cc(C(=O)c3cc(Cl)ccc3O)cn2)s1,-1.16,75% (active),
COC/C=C/C1=CC2=CC(=O)C(C)(OC(=O)CCC(=O)OC)C(=O)C2=CO1 (configuration not stated),-0.884,43.8% (inactive),
c1ccc(CSc2nnc(-c3ccco3)c(-c3ccco3)n2)cc1,0.442,26.4% (inactive),
O=C(NNC(=O)c1csc(-c2cccnc2)n1)Nc1ccc(Cl)cc1,-0.478,11.4% (inactive),
O=C(O)CCn1cc(/C=C/C(=O)c2ccc(Cl)cc2)c(-c2cccc(Br)c2)n1,-0.131,24.8% (inactive),
CCOc1ccccc1C1C(C(=O)OC)=CN(C)C=C1C(=O)OC,,,41.6
CCn1c(=O)c2cc(C(=O)Nc3cccc(C(C)=O)c3)sc2c2ccccc21,0.522,30.2% (inactive),
CN(C(=O)COC(=O)c1cc(-c2ccco2)nc2ccccc12)C1CCS(=O)(=O)C1 (configuration not stated),0.38,49.5% (inactive),
Cc1cccn2c(=O)c3cc(C#N)c(=O)n(CCCN4CCOCC4)c3nc12,,,248
O=C(Cc1ccccc1)Nc1cccc(C(=O)N/N=C/c2ccco2)c1,-0.994,30% (inactive),
COc1cccc(CNC(=O)CCC2CCCN(Cc3ccc(OC(F)F)cc3)C2)c1 (configuration not stated),0.273,13.3% (inactive),
CC(C)n1cnc2c(Nc3cccc(Cl)c3)nc(N(CCO)CCCO)nc21,-1.42,92.6% (active),
Cc1ccc(S(=O)(=O)c2c(N)n(C)c3nc4ccccc4nc23)cc1,15.1,51.3% (inactive),
OC(c1nnc(-c2ccccc2)o1)c1cccs1 (configuration not stated),-1.39,19.9% (inactive),
